SMILES strings stand for the structures. The source made the active and inactive calls.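 Rule for the calls, unless noted: active = fluorescence slope higher than the sample average by over 3 SD (cut at about -0.22 in these data, passing the limit was not always enough); inactive = the rest.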

Chain of Dual specificity protein phosphatase 6 (Homo sapiens) (Q16828 whole entry, looked up): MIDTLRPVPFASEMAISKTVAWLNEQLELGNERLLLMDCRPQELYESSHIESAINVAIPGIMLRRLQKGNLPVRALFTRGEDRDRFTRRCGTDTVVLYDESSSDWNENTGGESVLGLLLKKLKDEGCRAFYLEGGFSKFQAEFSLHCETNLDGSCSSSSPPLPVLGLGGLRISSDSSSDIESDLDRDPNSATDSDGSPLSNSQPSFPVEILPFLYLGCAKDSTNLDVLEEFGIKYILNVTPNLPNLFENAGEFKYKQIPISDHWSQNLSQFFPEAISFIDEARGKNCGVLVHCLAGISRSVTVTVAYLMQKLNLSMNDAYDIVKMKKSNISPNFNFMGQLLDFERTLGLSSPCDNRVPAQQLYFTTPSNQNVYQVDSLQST

Test system in the first assay: not listed separately
Description: Primary imaging screen for DUSP6 inhibitors that restore phospho-Erk in transfected HeLa cells, chemical complementation (AID 609;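 active = compounds giving at least 50% inhibition in the cell-based MKP-3 phosphatase rescue imaging test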;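 for inhibition: phospho-Erk level distribution per well compared with pooled transfected vehicle control wells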). The settings on record: HeLa MKP-3 transfected, phospho-Erk imaging KS statistic; measured here: nuclear c-Myc green intensity z-score; at 10 µM; cells stimulated with TPA for 15 min.
The molecule `Cc1ccc(NC(=O)c2cc(N3CCOCC3)nc3ccccc23)cc1` returned a z-score of 1.28. Still for that read-out and setting: next, `COc1ccc(-c2nc3n(n2)C(=O)CC(c2ccco2)S3)cc1` (stereo unspecified): -1.31. Take `COC(=O)c1c(-n2cnnn2)sc(C)c1C`: the z-score is 1.91. `Cc1cccn2c(=O)c(/C=C(\C#N)S(=O)(=O)c3ccccc3)c(N3CCN(C)CC3)nc12`: the z-score was -1.21. Turning to `O=C(CSc1nc2ccccc2s1)Nn1cnnc1`, the z-score was -1.79. Still for that read-out and setting: next, `CCc1[nH]c(=O)c(C#N)c2c1CCCC2`: 0.856.

Staying with this assay, now noted: HeLa MKP-3 transfected, phospho-Erk imaging KS statistic; measured here: nuclear pErk red intensity z-score; at 10 µM; stronger effect = higher value; cells stimulated with TPA for 15 min.
`Cc1ccc(NC(=O)c2cc(N3CCOCC3)nc3ccccc23)cc1` showed a z-score of 0.543. `COc1ccc(-c2nc3n(n2)C(=O)CC(c2ccco2)S3)cc1` (stereo unspecified): the z-score was -2.71.

On to `COC(=O)c1c(-n2cnnn2)sc(C)c1C`, for which the z-score turned out to be 1.76. Same read-out and setting: next, `Cc1cccn2c(=O)c(/C=C(\C#N)S(=O)(=O)c3ccccc3)c(N3CCN(C)CC3)nc12`: -0.646; `O=C(CSc1nc2ccccc2s1)Nn1cnnc1`: 0.477. `CCc1[nH]c(=O)c(C#N)c2c1CCCC2`: the z-score came to 2.79.

Another assay concerns the target Dual specificity protein phosphatase 6 (Homo sapiens) (UniProt Q16828). The assay is described as above. The note with it: HeLa MKP-3 transfected, phospho-Erk imaging KS statistic; at 10 µM; stronger effect = higher value; cells stimulated with TPA for 15 min.
In general, inhibition refers to the change of the read-out against control, counted positive when it falls. With `Cc1ccc(NC(=O)c2cc(N3CCOCC3)nc3ccccc23)cc1`, the inhibition is -16.8% (inactive). On to `COc1ccc(-c2nc3n(n2)C(=O)CC(c2ccco2)S3)cc1` (stereo unspecified), for which the inhibition was -11.5% (inactive). Same read-out and setting: next, `COC(=O)c1c(-n2cnnn2)sc(C)c1C`: -2.29% (inactive). Still for that read-out and setting: next, `Cc1cccn2c(=O)c(/C=C(\C#N)S(=O)(=O)c3ccccc3)c(N3CCN(C)CC3)nc12`: 7.7% (inactive); `O=C(CSc1nc2ccccc2s1)Nn1cnnc1`: 6.04% (inactive). Consider `CCc1[nH]c(=O)c(C#N)c2c1CCCC2`, for which the inhibition was -12.6% (inactive).

The next assay deals with Voltage-gated potassium channel subunit beta-2 (Rattus norvegicus) (UniProt P62483). In words: inhibitors of rat Kvbeta2 reductase activity – biochemical, NADPH fluorescence, primary screen (AID 622).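 Note: slope of raw intensity against log time taken from 70 to 1610 s.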 The note with it: recombinant KvBeta, 4-cyanobenzaldehyde reduction, at 10 µM, stronger effect = higher value.
Chain of Voltage-gated potassium channel subunit beta-2 (Rattus norvegicus) (P62483 whole entry, looked up): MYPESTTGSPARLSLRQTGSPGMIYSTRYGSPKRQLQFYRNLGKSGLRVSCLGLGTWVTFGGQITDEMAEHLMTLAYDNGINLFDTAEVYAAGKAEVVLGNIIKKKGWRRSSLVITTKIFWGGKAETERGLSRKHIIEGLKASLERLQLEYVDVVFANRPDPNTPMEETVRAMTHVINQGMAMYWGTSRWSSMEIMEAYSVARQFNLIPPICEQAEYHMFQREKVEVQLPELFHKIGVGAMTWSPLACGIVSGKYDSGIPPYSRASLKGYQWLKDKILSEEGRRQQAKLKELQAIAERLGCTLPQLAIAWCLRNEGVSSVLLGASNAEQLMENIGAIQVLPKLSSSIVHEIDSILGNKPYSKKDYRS
Regarding `Cc1ccc(NC(=O)c2cc(N3CCOCC3)nc3ccccc23)cc1`, the fluorescence slope was -0.393 (inactive).

In the case of `COc1ccc(N(CC(=O)Nc2cc(C)ccc2C)S(=O)(=O)c2c(C)nn(C)c2C)cc1`, the fluorescence slope was -0.603 (inactive). For the molecule `Cc1nnc(NC(=O)CSc2cn(CCNC(=O)c3ccccc3)c3ccccc23)s1`, the fluorescence slope is -0.452 (inactive). As to `CC1(C)CC(=O)C(C(=O)CCCCC(=O)C2C(=O)CC(C)(C)CC2=O)C(=O)C1`, the fluorescence slope is -0.415 (inactive). The same measure, in the same setting: next, `O=C(CN(c1ccc(F)cc1)S(=O)(=O)c1ccc2c(c1)OCCO2)Nc1ccc2c(c1)OCO2`: -0.485 (inactive); `CCOC(=O)N1CCN(C(=O)CSc2nnc(-c3cccc(Cl)c3)o2)CC1`: -0.494 (inactive); `O=c1oc2c3c4c(cc2s1)CCCN4CCC3`: -0.463 (inactive).

With `CCOC(=O)N1CCN(C(=O)CSc2cc(C)nc3c(-c4ccccc4OC)c(C)nn23)CC1`, the fluorescence slope is -0.54 (inactive). On the same count and under the same terms, next, `Cc1ccc(-c2noc(-c3ccccc3C(=O)NCC3CCCO3)n2)cc1` (stereo unspecified): -0.442 (inactive); `CCS(=O)(=O)N1CCCC(C(=O)NCc2cccc(OC)c2)C1` (stereo unspecified): -0.617 (inactive). Still for that read-out and setting: next, `CC1=C(C(=O)OC2CCCCCC2)C(c2ccc(C)o2)C2=C(CCCC2=O)N1` (stereo unspecified): -0.572 (inactive). The same measure, in the same setting: next, `CC(=O)N1CCN(C(=O)COc2ccc(Br)cc2)CC1`: -0.592 (inactive).

`Cc1ccc(NC(=O)CSc2nnc(-c3ccccn3)n2C)cc1`: the fluorescence slope is -0.418 (inactive).

For the molecule `Nn1c(SCC(=O)NC2CCCCC2)nnc1C1CC1`, the fluorescence slope is -0.466 (inactive). For the molecule `COc1ccc(-c2nc3n(n2)C(=O)CC(c2ccco2)S3)cc1` (stereo unspecified), the fluorescence slope was -0.466 (inactive). As for `O=C(NC1CCCc2ccccc21)c1ccc(CNc2c(N3CCOCC3)c(=O)c2=O)cc1` (stereo unspecified), the fluorescence slope is -0.55 (inactive). On to `Nc1nc(-n2cnnc2)nn1-c1ccccc1`, for which the fluorescence slope was -0.366 (inactive). With `Cc1cccc(-n2ncc3c(NCc4cccnc4)ncnc32)c1`, the fluorescence slope was -0.555 (inactive).

In the case of `CCCn1c(O)c(CN2CCCC(C)C2)c(C)c(C#N)c1=O` (stereo unspecified), the fluorescence slope is -0.472 (inactive). As for `C=CCn1c(SCn2nnc3ccccc3c2=O)nnc1-c1ccc(Br)cc1`, the fluorescence slope is -0.328 (inactive). Same read-out and setting: next, `Cc1cc(NS(=O)(=O)Cc2ccccc2)cc(C)c1OCC(=O)N1CCOCC1`: -0.478 (inactive). As to `COC(=O)c1c(-n2cnnn2)sc(C)c1C`, the fluorescence slope is -0.421 (inactive). For `O=S(=O)(NC1CCCC1)c1ccccc1Cl`, the fluorescence slope was -0.455 (inactive). Consider `CCOC(=O)c1[nH]c2ccccc2c1NC(=O)C(CC)CC`, for which the fluorescence slope is -0.466 (inactive).

`Cc1cccn2c(=O)c(/C=C(\C#N)S(=O)(=O)c3ccccc3)c(N3CCN(C)CC3)nc12`: the fluorescence slope was -0.457 (inactive). As for `O=C(C1CCN(C2CC(=O)N(c3ccc(F)cc3)C2=O)CC1)N1CCOCC1` (stereo unspecified), the fluorescence slope is -0.512 (inactive). Turning to `Cc1cc(C(=O)Nc2cccnc2)no1`, the fluorescence slope was -0.35 (inactive). In the case of `Cc1occc1C(=O)Nc1nnc(C2CCCCC2)s1`, the fluorescence slope was -0.526 (inactive).

Values taken from PubChem BioAssay.
